In PubChem BioAssay (NCI):
About 79,000 compounds went through this panel and 15% of them were active in at least one assay; those are over-represented in the sample as a whole. Unmarked numbers belong to inactive results. Activity calls are given as the source filed them. No stated cut-off is given here; in the data, active means growth inhibition above about 70%; inactive means the rest. Where a SMILES comes first, the peptide text is derived from it. The star is where a group is joined. ONp = O=[N+]([O-])c1ccc(O*)cc1; Tos = Cc1ccc(S(=O)(=O)*)cc1

experiment: NCI Yeast Anticancer Drug Screen. Data for the cln2 rad14 strain (AID 165);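 further: 0% = growth equal to vehicle treated cultures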; conditions: S. cerevisiae cln2 rad14 strain, at 50.0 µM, stronger effect = higher value
In short: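 The screen exposed genetically defined yeast (cln2 rad14) to test compounds and scored growth inhibition relative to vehicle-treated controls.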

Row | SMILES | growth inhibition
1 | Cc1cc(=O)oc2nc(-c3ccccc3)[nH]c(=O)c12 | -5.4%
2 | O=C(Nc1cccc([N+](=O)[O-])c1)Nc1ccccc1F | 10.5%
3 | COc1cc(C2c3c(cc(OC)c(O)c3OC)C=C(C(=O)O)C2CO)cc(OC)c1O (stereo not given) | 24.3%
4 | Cc1cc(C(=O)O)ccc1C(=O)O | -39.4%
5 | COc1ccc(CC2OCCC3c4ccccc4NC23)cc1OC (stereo not given) | -10.2%
6 | CC(=O)C1=CCC2[C@H]3CC=C4C[C@H](O)CC[C@@]4(C)C3CC[C@@]12C (stereo not given in full) | 17.9%
7 | CC(=O)C(C)(C)O | -8.7%
8 | CCc1nnc2n1N=C(c1ccc(-c3ccccc3)cc1)CS2 | 5.05%
9 | CC(C)CC(N)C(=O)NC(Cc1c[nH]c2ccccc12)C(N)=O (stereo not given) | -2.4%
10 | C=C1CCC2C(C)(CO)C(O)CCC2(C)C1CCC1=CCOC1=O (stereo not given) | 3.35%
11 | Brc1ccccc1-c1nnc(-c2cccc3ccccc23)o1 | -10.8%
12 | O=C1c2ccc([N+](=O)[O-])cc2C(=O)N1CCBr | -10.2%
13 | OCc1ccccc1CC(O)c1ccccc1 (stereo not given) | -4.65%
14 | O=C(Nc1ccc2ccccc2c1)C1CC1 | -68.8%
15 | C(=C/c1ccccc1)/CNCCNC/C=C/c1ccccc1 | 35%
16 | Cc1ccc(S(=O)(=O)NCC(=O)NCC(=O)Oc2ccc([N+](=O)[O-])cc2)cc1 (Tos-Gly-Gly-ONp) | 18.8%
17 | Cc1cn(C2CC(O)C(CO)O2)c(=O)nc1NC1CCCCCCCCCCC1 (stereo not given) | 12.9%
18 | O=C1c2cc3c(cc2CC12Cc1cc4c(cc1C2)CCC4)CCC3 | 7.45%
19 | C/C(CC(=O)Nc1ccc(Cc2ccc(Cl)cc2)cc1)=N/Nc1ccc([N+](=O)[O-])cc1[N+](=O)[O-] | -1.15%
20 | CC1OC(O[C@@H]2OC=C(C=O)[C@@]3(O)CC[C@H](C)[C@@H]23)C(O)C(O)C1O (stereo not given in full) | 7.6%

Row | SMILES | growth inhibition
21 | COc1cc2c3cc1Oc1c(O)c(OC)cc4c1C(Cc1ccc(O)c(c1)Oc1ccc(cc1)CC3N(C)CC2)N(C)CC4 (stereo not given) | -5.4%
22 | CCc1ccc(/C(C#N)=C/c2ccccc2Cl)cc1 | 10.2%
23 | Cc1cc(O)c(C=NC(=S)c2ccccc2)c(=O)o1 | 5.3%
24 | c1ccc2c(CN3CCCCC3)cccc2c1 | 5.5%
25 | O=C(CN1CCCCC1)NC(=O)N/N=C\c1ccco1 | -59%
26 | O=C(COCC(=O)N/N=C/c1ccc(O)cc1)N/N=C/c1ccc(O)cc1 | -11.9%
27 | Nc1ccc(S(=O)(=O)N/N=C/c2ccccc2)cc1 | 34.4%
28 | CCCNS(=O)(=O)c1nc2ccccc2s1 | -22.1%
29 | CC(O)CCCCC(O)CCC[C@H](O)[C@H]1CCC([C@H]2CCC([C@@H](O)CCCCCCCCCCCCC3=C[C@H](C)OC3=O)O2)O1 (stereo not given in full) | 85.5% (active)
30 | Cc1cc(OCc2nnc3n2S(=O)(=O)c2ccccc2N3C)ccc1Cl | -0.75%
31 | Cc1c(Cl)ccc2c1NC(=O)C2(O)C1Cc2ccccc2C1=O (stereo not given) | 34%
32 | C(=C\c1ccc2ccccc2c1)/c1ccc2ccccc2c1 | 63.5%
33 | CC(C)=NNC(=O)c1ccccc1CC(O)(c1ccccc1)c1ccccc1 | -35.6%
34 | CCOC(=O)Cc1nc(Cl)c2c(C)c(C)sc2n1 | 20.2%
35 | CN(C)CCCNc1ccc2nnn3c4ccc(O)cc4c(=O)c1c23 | 0.15%
36 | CCCCSc1nc(NCC)nc(NCC)n1 | 27.1%
37 | Nc1nc(N)c(N)c(Nc2ccc(Cl)cc2)n1 | 21.4%
38 | CCOc1ccc(NC(C)=O)c([N+](=O)[O-])c1 | 9.45%
39 | CCOC(=O)CCC(C(=O)OCC)C(C)C(=O)OCC (stereo not given) | -11.7%
40 | CCOCCOC(=O)Nc1ccc(C)c(NC(=O)OCCOCC)c1 | 4.45%
